Test systems include DU-145 prostate; K-562 leukemia; MALME-3M melanoma; MDA-MB-231 breast; RXF 393 renal; SF-268 CNS; SF-295 CNS; SF-539 CNS; UACC-257 melanoma; M14 melanoma; HCT-15 colon; SNB-75 CNS; SNB-19 CNS; U251 CNS; PC-3 prostate; SK-MEL-5 melanoma; UACC-62 melanoma; LOX IMVI melanoma; SK-MEL-28 melanoma; HT29 colon.
Test in all cases: NCI-60 one-dose screen, 48 h (100 = growth as untreated, 0 = no growth, -100 = all killed)
Common to all, as to conditions: 10 µM unless noted

This is part of a sample that, as a whole, favours compounds with a hit. Of some 83,000 tested, about 20% had one in any assay.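 Percent growth is the endpoint: 0 to 100 indicates growth inhibition (40 means 60% inhibition), 0 means no net growth, and negative values indicate cell death.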 A number with no mark means an inactive call. The source made the active and inactive calls. How the source made its calls: active means growth percent below 10; inactive means the rest.

For the compound `C/C(=C(/c1ccc(Cl)cc1)c1ccc(OCCN2CCCCC2)cc1)c1ccccc1`, the growth with DU-145 prostate is 97.6%; in the test on K-562 leukemia, 13.2%; in the test on MALME-3M melanoma it was 76.9%; in the test with MDA-MB-231 breast, 80.2%; with RXF 393 renal it was 84.7%; in the test with SF-268 CNS, 90.5%. The growth in the test on SF-295 CNS was 83.8%; in the test with SF-539 CNS it was 69.6%; with UACC-257 melanoma, 80.3%; in the test on M14 melanoma it was 67.1%; in the test on HCT-15 colon, 24.8%; in the test on SNB-75 CNS, 90.7%. The growth in the test on SNB-19 CNS was 86.7%; with U251 CNS, 66.5%; in the test on PC-3 prostate, 66.8%; with SK-MEL-5 melanoma it was 62%; with UACC-62 melanoma, 64.9%; with LOX IMVI melanoma it was 59.9%. The growth with SK-MEL-28 melanoma was 91.5%.
Consider `C[C@@H](NC(=O)c1ncnc(N)c1Cl)c1ncc(C(=O)Nc2cc(C(F)(F)F)c(Cl)cn2)s1`, for which the growth is 94.9% with DU-145 prostate; 11.5% in the test with K-562 leukemia; 3.24% (active) in the test on MALME-3M melanoma; 39% in the test with MDA-MB-231 breast; 106% in the test with RXF 393 renal; 93% in the test on SF-268 CNS. In addition, the growth is 90.2% in the test with SF-295 CNS; 86.4% in the test on SF-539 CNS; -13.9% (active) with UACC-257 melanoma; 15% with M14 melanoma; 86.4% in the test with HCT-15 colon; 103% with SNB-75 CNS. Further, the growth in the test on U251 CNS is 75.9%; in the test on PC-3 prostate, 93.7%; in the test on SK-MEL-5 melanoma, 51.2%; in the test with UACC-62 melanoma, -0.831% (active); in the test with LOX IMVI melanoma it was 36.5%; with SK-MEL-28 melanoma, 9.63% (active).
With `O=C1NC(=O)[C@@H](c2cn3c4c(cccc24)CCC3)[C@@H]1c1c[nH]c2ccccc12`, the growth with DU-145 prostate was 15%; in the test on K-562 leukemia, 9.6% (active); in the test with MALME-3M melanoma, 59.7%; in the test on MDA-MB-231 breast, 34.1%; in the test with RXF 393 renal it was 6.54% (active); in the test with SF-268 CNS it was 34.2%. The growth is 19.2% in the test on SF-295 CNS; -17.3% (active) in the test on SF-539 CNS; 38.5% in the test with UACC-257 melanoma; 8.08% (active) in the test on M14 melanoma; 16.8% in the test on HCT-15 colon; 5.51% (active) with SNB-75 CNS. For the same compound, the growth with SNB-19 CNS was 27.3%; with U251 CNS, 8.44% (active); with PC-3 prostate, 21.1%; with SK-MEL-5 melanoma, 3.82% (active); with UACC-62 melanoma, 33.9%; in the test with LOX IMVI melanoma it was 19.2%. In the test with SK-MEL-28 melanoma, the growth is 61.3%.
In the case of `CC(C)OP(=O)(CCC(=O)c1c[nH]c2ccccc12)OC(C)C`, the growth with DU-145 prostate is 116%; in the test on K-562 leukemia, 95.6%; in the test on MALME-3M melanoma it was 97.2%; with MDA-MB-231 breast, 106%; in the test with RXF 393 renal, 114%; in the test with SF-268 CNS, 101%. For the same compound, the growth in the test on SF-295 CNS is 104%; with SF-539 CNS it was 97.4%; in the test on M14 melanoma it was 98.4%; in the test on HCT-15 colon, 104%; with HT29 colon it was 97.2%; in the test with SNB-75 CNS, 82.6%. Also, the growth is 104% with SNB-19 CNS; 90.1% in the test on U251 CNS; 73.2% with PC-3 prostate; 110% in the test with SK-MEL-5 melanoma; 97% in the test on UACC-62 melanoma; 96.2% with LOX IMVI melanoma. In the test with SK-MEL-28 melanoma, the growth is 121%.
Take `CCN1CCN(Cc2ccc(NC(=O)Nc3nc(-c4cc(OC)c(OC)c(OC)c4)cs3)cc2C(F)(F)F)CC1`: the growth in the test with DU-145 prostate is 38.7%; in the test with K-562 leukemia, -9.87% (active); in the test on MALME-3M melanoma it was -49.8% (active); in the test with MDA-MB-231 breast, -13.8% (active); in the test on RXF 393 renal it was 22.6%; in the test with SF-268 CNS, 34.8%. Also, the growth in the test on SF-295 CNS was -38% (active); in the test with SF-539 CNS it was -6.61% (active); in the test with UACC-257 melanoma, -13.1% (active); in the test on M14 melanoma it was -78.6% (active); in the test with HCT-15 colon, -12.6% (active); in the test with SNB-75 CNS it was 24.2%. Besides, the growth was 33.7% in the test with SNB-19 CNS; 15.3% with U251 CNS; 6.09% (active) in the test with PC-3 prostate; -95.3% (active) in the test on SK-MEL-5 melanoma; -68.4% (active) in the test with UACC-62 melanoma; -82.7% (active) with LOX IMVI melanoma. Further, the growth in the test on SK-MEL-28 melanoma was -51.3% (active).
For the compound `C1=C\COCc2cc(ccc2OCCN2CCCC2)Nc2nccc(n2)-c2cccc(c2)COC/1`, the growth was 13.7% in the test with DU-145 prostate; 1.93% (active) in the test on K-562 leukemia; -79.3% (active) with MALME-3M melanoma; -1.88% (active) with MDA-MB-231 breast; -74.8% (active) in the test on RXF 393 renal; -0.949% (active) in the test with SF-268 CNS. In addition, the growth is -33.8% (active) with SF-295 CNS; -83.7% (active) in the test with SF-539 CNS; -75.1% (active) in the test with UACC-257 melanoma; -59.4% (active) in the test on M14 melanoma; 1.31% (active) in the test with HCT-15 colon; -95.8% (active) with SNB-75 CNS. The growth in the test with SNB-19 CNS is 1.55% (active); in the test on U251 CNS it was -22.6% (active); with PC-3 prostate it was 0.91% (active); in the test with SK-MEL-5 melanoma it was -96.5% (active); in the test with UACC-62 melanoma it was -68.7% (active); in the test on LOX IMVI melanoma it was -70.2% (active). The growth with SK-MEL-28 melanoma was -41.8% (active).
For `O=C1C=CC2(NN=C(c3ccccc3)N2c2ccc(Cl)cc2)c2cccc(O)c21` (stereo unspecified), the growth in the test with DU-145 prostate was 51.9%; with K-562 leukemia, 25.5%; in the test with MALME-3M melanoma it was 38.8%; in the test with MDA-MB-231 breast it was 77.4%; with RXF 393 renal it was 119%; with SF-268 CNS it was 57.3%. Further, the growth in the test with SF-295 CNS was 27.8%; in the test with SF-539 CNS it was 26.6%; in the test with UACC-257 melanoma, 5.85% (active); in the test with M14 melanoma, 28.9%; with HCT-15 colon, 18.7%; in the test on HT29 colon, 73%. The growth with SNB-75 CNS is 33.1%; in the test with U251 CNS, 18.1%; in the test with PC-3 prostate, 39.1%; in the test with SK-MEL-5 melanoma, -70.2% (active); with UACC-62 melanoma, -33.1% (active); with LOX IMVI melanoma, 2.09% (active). In addition, in the test with SK-MEL-28 melanoma, the growth was 52.6%.
As for `CN1CCN(c2nc(C3=C(c4c[nH]c5ccccc45)C(=O)NC3=O)c3ccccc3n2)CC1`, the growth with DU-145 prostate was 90.5%; in the test with K-562 leukemia, 66.5%; in the test on MALME-3M melanoma, -12.8% (active); in the test on MDA-MB-231 breast it was 70.6%; in the test on RXF 393 renal, 120%; with SF-268 CNS, 95.1%. Further, the growth with SF-295 CNS is 98.7%; in the test on SF-539 CNS it was 92.2%; in the test on UACC-257 melanoma, -20% (active); in the test with M14 melanoma, 12.2%; with HCT-15 colon, 85.3%; in the test on HT29 colon, 11.6%. The growth in the test with SNB-75 CNS was 79.4%; with U251 CNS, 69.4%; in the test with PC-3 prostate it was 108%; in the test on SK-MEL-5 melanoma, 45.6%; in the test on UACC-62 melanoma it was 6.81% (active); in the test on LOX IMVI melanoma it was 80.4%. In the test with SK-MEL-28 melanoma, the growth is 3.91% (active).

These data come from PubChem BioAssay (NCI).
